Screens deposited in PubChem BioAssay by National Center for Advancing Translational Sciences (NCATS).
Nrf2 inh: blocks Nrf2 signaling; A549 ARE-Fluc reporter, luciferase luminescence, 18-24 h; Potency, µM (top dose mostly 46 µM), hits mostly inhibitors; 360,000 compounds, 2.1% hits; AID 504444; note: nearly all actives have a fitted effect of over 60% in size
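Quantitative HTS in A549 cells stably bearing an antioxidant response element-firefly luciferase construct. Inhibition of Nrf2-driven transcription was scored by luminescence after 18-24 h of compound exposure at 37 °C.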
ELG1 repair inh: blocks ELG1-dependent DNA repair in HEK293T cells; HEK293T ELG1-luciferase reporter, luminescence, 16 h; DNA damage induced by 5-fluorouridine; Potency, µM (top dose mostly 46.1 µM), hits mostly inhibitors; 330,000 compounds, 2.3% hits; AID 504467; note: nearly all actives have a fitted effect of over 55% in size
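Step one: seed 2,000 cells per well. Step two: pin-transfer compound or DMSO alongside 5-fluorouridine. Step three: incubate 16 hr, 37 °C, 5% CO2. Step four: add ONE-Glo, wait 30 min, read luminescence.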
Nrf2 activator: activates Nrf2 signaling; AREc32 ARE-luciferase reporter (MCF7-derived line), luminescence, 24 h; Potency, µM (titrated, usually from 46.1 µM), most hits filed as activators; 410,000 compounds, 0.31% hits; AID 624171; note: nearly all actives have a fitted effect of over 65% in size
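Cells of the AREc32 ARE-luciferase line are plated in OPTI-MEM containing 5% FBS and left overnight at 37 deg C. Compounds are pinned in, incubation continues 24 hr, and firefly luciferase signal is then measured.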
A549 viability: A549 cytotoxicity, counter-screen for Nrf2 inhibitors. A549 ARE-Fluc cells, CellTiter-Fluor viability, 18-24 h. Potency, µM (top dose mostly 46 µM), usual class: inhibitors. 390,000 compounds, 0.16% hits
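Cytotoxicity counterscreen: CellTiter-Fluor fluorescence was measured in A549 ARE_Fluc cells after 18-24 h of compound exposure in a concentration series. The subsequent BugLite luminescent read reports ARE-luciferase activity.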
ELG1 FLuc counter: luciferase inhibition in cell-free luciferin readout for ELG1 hits | shares compounds with ELG1 repair inh | cell-free firefly luciferase luminescence counter-screen, ViewLux | Potency, µM (highest dose often 46.1 µM), most hits filed as inhibitors | 350 compounds, 3% hits
ELG1 Luc conf: human ELG1 repair inhibition, luciferase-tagged ELG1 confirmation. shares compounds with ELG1 repair inh. HEK293T ELG1-luciferase levels, luminescence; cells co-treated with 5-fluorouridine. Potency, µM (doses to about 46.1 µM), most hits filed as inhibitors. 670 compounds, 68% hits; note: nearly all actives have a fitted effect of over 55% in size
ELG1-Luc MMS: confirmation of human ELG1 repair inhibitors, MMS stimulated; shares compounds with ELG1 repair inh; HEK293T luciferase-tagged ELG1 level, MMS stimulated; Potency, µM (top dose mostly 46.1 µM), usual class: inhibitors; 670 compounds, 53% hits; note: nearly all actives have a fitted effect of over 60% in size
ELG1 5FU viab: confirmation of ELG1 repair inhibitors: viability with 5FU; Potency, µM (doses to about 46.1 µM), hits mostly cytotoxic; 670 tested, under 10 active; cell viability with 5-FU, ELG1-dependent repair; shares compounds with ELG1 repair inh;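 note: ELG1-luc HEK293T cells cotreated with 5-fluorouridine at 10 µM final; viability measured 16 h after compound addition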
ELG1 MMS viab: confirmation of ELG1 repair inhibitors: viability with MMS; shares compounds with ELG1 repair inh; Cell viability with MMS, ELG1-dependent DNA repair; Potency, µM (titrated, usually from 46.1 µM), hits mostly cytotoxic; 670 compounds, 33% hits; AID 624251;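 note: ELG1-luc HEK293T cells co-treated with 10 µM MMS; viability read 16 h after compound addition; nearly all actives have a fitted effect of over 60% in size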
ELG1 unstim viab: counter-screen for ELG1 repair inhibitors: unstimulated cell viability. Potency, µM (top dose mostly 45.9 µM), actives largely listed as cytotoxic. cell viability counter-screen, unstimulated, luminescence. 900 compounds, 8% hits. shares compounds with ELG1 repair inh;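 note: compound exposure lasted 16 hours before reading; nearly all actives have a fitted effect of over 55% in size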
FLuc enzyme: firefly luciferase inhibition counter-screen; shares compounds with ELG1 repair inh; purified firefly luciferase, luminescence counter-screen; Potency, µM (top dose mostly 57.5 µM), actives largely listed as inhibitors; 350 compounds, 10% hits; AID 624253
Of the large screens only hits and unclear results are named; the others gave an inactive call (follow-up assays come after a bar, where shown). A selection: hits, their analogues and other compounds. The true share with any hit is near 3.7%. Calls come from the whole dose curve; as a rule, active = well fitted curve in the direction sought with a large enough effect; inconclusive = small, poorly fitted or top-dose-only effect, or another doubt; inactive = no such curve, though single readings can be large; an effect the other way counts as inactive or inconclusive.

COc1cc(NC(=S)NC(=O)c2ccccc2F)ccc1NC(=O)c1cccs1	Nrf2 inh inconclusive
Fc1ccccc1-c1csc(=Nc2cccnc2)n1CCCn1ccnc1	Nrf2 inh inconclusive, ELG1 repair inh 10µM | ELG1 FLuc counter inactive | ELG1 Luc conf 13µM | ELG1-Luc MMS 20µM | ELG1 5FU viab inactive | ELG1 MMS viab 22µM | ELG1 unstim viab inconclusive | FLuc enzyme inconclusive
Cc1ccccc1C(=O)N1CCN(c2ccc(NC(=O)c3ccco3)cc2)CC1	none
Cn1c(=O)c2c(ncn2CC(=O)OCCCC(=O)c2ccc(Br)cc2)n(C)c1=O	ELG1 repair inh inconclusive | ELG1 FLuc counter inactive | ELG1 Luc conf inconclusive | ELG1-Luc MMS 2.5µM | ELG1 5FU viab inactive | ELG1 MMS viab 2.2µM | ELG1 unstim viab inconclusive | FLuc enzyme inactive
COc1cccc(NS(=O)(=O)c2ccc3c(c2)CCN3C(C)=O)c1	Nrf2 inh 10.3µM, ELG1 repair inh 2.06µM | ELG1 Luc conf inconclusive | ELG1-Luc MMS 6.28µM | ELG1 5FU viab inactive | ELG1 MMS viab 4.45µM | ELG1 unstim viab inconclusive
C(=C\c1nc2ccccc2s1)/c1ccc2c(c1)OCO2	none (no result: Nrf2 inh, ELG1 repair inh, Nrf2 activator, A549 viability) | ELG1 FLuc counter 20µM | ELG1 unstim viab inactive | FLuc enzyme 0.18µM
CCCNC(=O)c1cc(C2CCCCN2C(=O)c2cc(C(C)(C)C)nn2C)on1 (configuration not stated)	none (no result: Nrf2 inh, ELG1 repair inh, A549 viability)
CCOC(=O)c1[nH]c2cc(OC)c(OC)cc2c1NC(=O)CN1CCN(c2ccc(OC)cc2)C(C)C1 (configuration not stated)	ELG1 repair inh 1.3µM (no result: Nrf2 inh, Nrf2 activator, A549 viability) | ELG1 FLuc counter inconclusive | ELG1 Luc conf 3.2µM | ELG1-Luc MMS 36µM | ELG1 5FU viab inconclusive | ELG1 MMS viab inconclusive | ELG1 unstim viab 41µM | FLuc enzyme inactive
Cc1nn(-c2ccc(C(=O)N3CCN(S(=O)(=O)c4ccccc4C(F)(F)F)CC3)cc2)c(C)c1Cl	ELG1 repair inh 3.26µM | ELG1 Luc conf 7.05µM | ELG1-Luc MMS inconclusive | ELG1 5FU viab inconclusive | ELG1 MMS viab inconclusive | ELG1 unstim viab inconclusive
CCN(CC)CCNC(=O)C(=O)NCC1OCCN1S(=O)(=O)c1cccs1 (configuration not stated)	none (no result: ELG1 repair inh)
c1cncc(-c2nnc3sc(C4CCCCC4)nn23)c1	Nrf2 inh inconclusive
Cc1ccc(CNC(=O)c2oc3ccc(S(=O)(=O)N4CCC5(CC4)OCCO5)cc3c2C)cc1	Nrf2 inh inconclusive, ELG1 repair inh 0.82µM | ELG1 FLuc counter inconclusive | ELG1 Luc conf 3.5µM | ELG1-Luc MMS 14µM | ELG1 5FU viab inconclusive | ELG1 MMS viab 22µM | ELG1 unstim viab inconclusive | FLuc enzyme inactive
CN(C)c1cccc(C(=O)NNC(=O)CN2C(=O)C3CC=CCC3C2=O)c1 (configuration not stated)	Nrf2 inh inconclusive, ELG1 repair inh inconclusive | ELG1 unstim viab inactive
CC(C)NC(=O)Nc1cccc2c1O[C@H](CN(C)C(=O)Nc1ccc(C(F)(F)F)cc1)[C@@H](C)CN([C@H](C)CO)C2=O	ELG1 repair inh 1.3µM | ELG1 Luc conf 2.23µM | ELG1-Luc MMS inactive | ELG1 5FU viab inconclusive | ELG1 MMS viab inactive | ELG1 unstim viab inactive
Cc1ccc(-c2cc(C(F)F)n3ncc(C(=O)N4CCN5CCCC5C4)c3n2)cc1 (configuration not stated)	Nrf2 inh inconclusive, ELG1 repair inh inconclusive
COc1ccc(-n2c(=S)[nH]c3cc(C(=O)Nc4ccc(OC)c(OC)c4)ccc3c2=O)cc1	ELG1 repair inh inconclusive
CC(C)NC(=O)N(C)C[C@H]1Oc2ccc(NS(=O)(=O)c3ccccc3)cc2C(=O)N([C@H](C)CO)C[C@@H]1C	none
COC(=O)c1ccc(Cl)cc1NC(=O)N1CCC(CN2CCC(C)CC2)CC1	none (no result: ELG1 repair inh)
O=c1c2ccccc2nc(-c2ccco2)n1Cc1ccccc1	Nrf2 inh inconclusive (no result: ELG1 repair inh)
O=C(Nc1ccon1)c1cc2c(s1)CCCC2	Nrf2 inh inconclusive, ELG1 repair inh inconclusive
COC(=O)c1c(-c2c(Cl)cccc2Cl)noc1C(=O)NNC(=O)N(C)C	ELG1 repair inh inconclusive
Cc1cc(C(=O)COc2ccccc2C(N)=O)c(C)n1CC1CCCO1 (configuration not stated)	Nrf2 inh 4.61µM, ELG1 repair inh inconclusive | ELG1 Luc conf inconclusive | ELG1-Luc MMS 0.996µM | ELG1 5FU viab inactive | ELG1 MMS viab 1.25µM | ELG1 unstim viab inconclusive
COc1cc2c(cc1OC)CN(c1nc(CN3CCOCC3)nc3sc4c(c13)CCCC4)CC2	ELG1 repair inh 2.91µM | ELG1 FLuc counter inconclusive | ELG1 Luc conf 3.97µM | ELG1-Luc MMS 9.97µM | ELG1 5FU viab inconclusive | ELG1 MMS viab 15.8µM | ELG1 unstim viab inconclusive | FLuc enzyme inactive
Cc1sc(NC(=O)Cc2ccc3c(c2)OCO3)nc1-c1ccc2c(c1)CCN2C(=O)c1ccccc1F	Nrf2 inh inconclusive, ELG1 repair inh inconclusive
COc1ccc(CCN2C(=O)c3cccc4c(C(=O)N5CCCCC5)ccc(c34)C2=O)cc1OC	Nrf2 inh inconclusive, ELG1 repair inh 3.7µM | ELG1 Luc conf 7.9µM | ELG1-Luc MMS 7.9µM | ELG1 5FU viab inconclusive | ELG1 MMS viab 11µM | ELG1 unstim viab 14µM
CCN(CC(=O)Nc1cc(Cl)ccc1C)C(=O)c1oc2ccc(OC)cc2c1C	none
COc1cc(-c2noc(C)c2/C=C/c2cccc([N+](=O)[O-])c2)cc(OC)c1OC	ELG1 repair inh 2.6µM, A549 viability inconclusive | ELG1 Luc conf 2µM | ELG1-Luc MMS 7.1µM | ELG1 5FU viab inconclusive | ELG1 MMS viab inconclusive | ELG1 unstim viab inconclusive
O=C(O)c1ccccc1N=Cc1c(O)n(-c2nccs2)c(=O)c2ccccc12	ELG1 repair inh inconclusive, A549 viability inconclusive
CCOC(=O)c1cc(-c2ccc([N+](=O)[O-])cc2)nc2c1c(=O)[nH]c(=O)n2Cc1ccccc1	none | ELG1 FLuc counter inactive | ELG1 unstim viab inactive | FLuc enzyme inactive
Nc1cc(-c2ccc(Br)cc2)nn1S(=O)(=O)c1ccccc1	none
